High-throughput results: PubChem BioAssay, several laboratories
Most compounds without a hit are left out; they make up all but 1.5% or so of the library.
RAD52 anneal inh: RAD52 DNA annealing inhibitors, primary screen, biochemical, FRET, single point, set 2; inhibition, % at 18.7 µM; recombinant RAD52 DNA annealing, FRET fluorescence; AID 651710, 2012; hit rate 0.46% among 360,000; DNA repair protein RAD52 homolog (Homo sapiens), P43351;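 active = every replicate showing at least 50% inhibition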
N-glyco inh: increase of ERlucT glycosylation luciferase signal, primary screen, N-linked glycosylation inhibitor project, D54 ERlucT cells, luminescence, set 2. D54 ERlucT glycosylation luciferase reporter, 24 h; percent of 100 nM tunicamycin response. reporter increase, % at 12.5 µM. hit rate 0.23% among 360,000;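 active = mean luciferase reporter signal, scaled so untreated is 0 and the glycosylation-blocking control 100, at or above a set limit in every replicate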;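 also: luciferase carries N-glycosylation sites so blocking glycosylation raises the light; 0% = median of neutral control wells and 100% = median of 100 nM tunicamycin wells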
RAD54 inh: inhibitors of human RAD54 branch migration, primary screen, biochemical, fluorescence, single point; inhibition, % at 10.4 µM; RAD54 Holliday junction branch migration, FAM/BHQ fluorescence; AID 602329, 2012; hit rate 0.14% among 360,000;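 active = mean normalized replicate activity at least 40 and at least half of replicates scoring 40 or more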;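 also: 0% = median of neutral control wells and 100% = median of positive control wells; inhibitors cause a drop in the FAM fluorescence signal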
NRP1-CendR mod: modulators of CendR peptide binding to NRP-1, primary screen, biochemical, fluorescence polarization, uHTS. inhibition, % at 25 µM. hit rate 0.85% among 360,000. FAM-RPARPAR peptide binding to NRP-1. AID 602438, 2012. Neuropilin-1 (Homo sapiens), O14786;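 active = inhibition or corrected inhibition above about 18%, plus a signal ratio from 0.5 to 1.5, limit read from the data, passing the limit was not always enough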
miR122 inh: miR-122 Renilla sensor signal increase in Huh7, primary screen, miR-122 inhibitor project, cell-based, single point, plate reader; Huh7 miR-122 Renilla luciferase sensor, 48 h; neutral wells = 0, positive control = 100; activation (reporter increase), % at 12.5 µM; hit rate 0.3% among 340,000;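 active = mean replicate activation score at least 90 and every replicate individually at or above 90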;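 also: higher luciferase means less miR-122 activity so hits act as miR-122 inhibitors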
DNA FID counter: compounds displacing fluorescent DNA intercalator, primary screen, artefact control for HCV NS3 helicase inhibitor project, biochemical, FID fluorescence; AID 1845, 2009; DNA fluorescent intercalator displacement; inhibition, % at 7.9 µM; hit rate 0.17% among 290,000; in the data active = inhibition above about 37%;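 also: 0% = vehicle and 100% = reference compound; higher means more ethidium bromide displaced from hairpin DNA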
An asterisk follows results filed as active; · = not tested or not shown; + = active, no number; [ ] = remark or other dose.

SMILES | RAD52 anneal inh | N-glyco inh | RAD54 inh | NRP1-CendR mod | miR122 inh | DNA FID counter
C#CCNC(=O)C1=C[C@H](C2CCCCC2)C[C@H](OCc2ccc(CO)cc2)O1 | -33 | 2 | -5 | -9 | 8 | -36
CC1CCCC(N2C(=O)NC(NC(=O)c3ccco3)(C(F)(F)F)C2=O)C1C (configuration not stated) | · | -4 | 5 | 28* | 0 | -5
C=CCc1cccc(/C=N/c2ncn[nH]2)c1O | · | 0 | 3 | 10 | -8 | -3
COc1ccccc1CNc1nc(NCc2ccccc2)nc2ccsc12 | -5 | 0 | -3 | -2 | -1 | ·
COc1ccc(CN2[C@@H]3CN(C(=O)c4ccccc4)c4ccccc4[C@@H]3[C@@H]2CO)cc1 | -10 | · | -7 | · | 20[16.7 µM] | ·
Cc1c2c(cc3c1[nH]c1ccccc13)C=NCC2 | 9 | 7 | 58* | -169 | · | ·
CCCN(C)C[C@H]1Oc2ncc(-c3cccc(C(=O)N(C)C)c3)cc2C(=O)N([C@@H](C)CO)C[C@H]1C | -3 | · | -6 | · | -8[16.7 µM] | ·
CCOc1nc(N=C(N)N)nc2c(C)cccc12 | · | 17 | 60* | 13 | 4 | 2
CCCN1[C@@H]2c3ccc(-c4cccnc4)c(=O)n3C[C@@H]2[C@@H](CO)[C@@H]1C(=O)OC | -39 | · | · | · | · | ·
O=C(N[C@H]1CC[C@H](CCn2cc(-c3ccccc3)nn2)O[C@H]1CO)c1cnccn1 | 0 | · | -4 | · | · | ·
O=c1[nH]c(Nc2ccccn2)cc2ccccc12 | -12 | 5 | 4 | 45* | -4 | ·
CO[C@H]1CN(C)C(=O)c2cc(NS(=O)(=O)c3ccccc3F)ccc2OC[C@@H](C)NC[C@H]1C | -22 | · | 0 | · | -7[16.7 µM] | ·
CNC[C@H]1Oc2ncc(/C=C/c3ccccc3)cc2C(=O)N([C@@H](C)CO)C[C@H]1C | · | · | · | · | -4[16.7 µM] | ·
Cc1cccc(-c2nsc(SCC(=O)c3ccc(Cl)cc3)n2)c1 | -12 | 1 | · | 45* | · | -3
C#CCOCCOCCOCCNc1nc(N2CCN(C(=O)[C@H]([C@@H](C)O)n3cc(CCCCN)nn3)CC2)nc(N2CCN(C(=O)[C@H](Cc3ccc(O)cc3)n3cc(CCO)nn3)CC2)n1 | 10 | 2 | -23 | 22* | -2 | 9
O=C(Cn1cnc2ccccc2c1=O)N/N=C/c1ccc(Br)cc1 | -9 | 2 | -2 | 23* | -2 | -24
C[C@@]12CCC=C[C@H]1[C@H](c1ccc(C(F)(F)F)cc1)N(Cc1ccccc1)C2=O | -7 | -3 | -2 | 26* | -4 | ·
C#CCOCCOCCOCCNc1nc(N2CCN(C(=O)[C@H]([C@@H](C)CC)n3cc([C@@H](N)CC(C)C)nn3)CC2)nc(N2CCN(C(=O)[C@H](CCCCN)n3cc([C@@H](N)CC(C)C)nn3)CC2)n1 | · | 2 | 11 | · | -7 | 38*
NC(=O)C1CCCN(C(=O)c2ccc3nc(Cc4cccc(Cl)c4)oc3c2)C1 (configuration not stated) | -5 | 2 | 2 | 27* | · | -35
O=C(Cc1ccccc1)N1CC[C@H]2[C@H](CO)Nc3ccc(-c4cccc(F)c4)cc3[C@H]21 | 6 | · | 0 | · | -6[16.7 µM] | ·
C#CCOCCOCCOCCNc1nc(N2CCN(C(=O)[C@H]([C@@H](C)CC)n3cc([C@@H](N)Cc4ccc(O)cc4)nn3)CC2)nc(N2CCN(C(=O)[C@H]([C@@H](C)CC)n3cc([C@@H](N)CC(C)C)nn3)CC2)n1 | -79 | 1 | 22 | 6 | -7 | 47*
C[C@H]1CN([C@@H](C)CO)C(=O)c2cc(C#CCc3ccccc3)cnc2O[C@H]1CN(C)C(=O)Cc1cccnc1 | 6 | · | 6 | · | 13[16.7 µM] | ·
CC=Cc1ccc2n(c1=O)C[C@@H]1[C@@H](CO)[C@H](C(=O)NCCC)[C@H]2N1S(=O)(=O)c1cn(C)cn1 (mixture of isomers) | · | · | · | · | -5[16.7 µM] | ·
COCC#Cc1ccc([C@@H]2[C@@H](CO)N3CCCCN(S(=O)(=O)c4ccccc4C)C[C@H]23)cc1 | · | · | -8 | · | 0[16.7 µM] | ·
COc1ccc(C2=Nn3c(nnc3-c3ccc(OC)cc3)SC2)cc1 | · | 29* | 5 | 1 | 30 | -26
COc1cccc(C2=NOC(C(=O)NCc3ccco3)C2)c1 (configuration not stated) | · | 29* | 13 | 12 | 2 | -4
CCOC(=O)C1(Cc2ccccc2)CCN(Cc2cccn2-c2nccs2)CC1 | 4 | -4 | · | 33* | · | 6
